Screens: PubChem BioAssay, National Center for Advancing Translational Sciences (NCATS)
POLK inh – qHTS for Inhibitors of Polymerase Kappa; DNA polymerase kappa (Homo sapiens), Q9UBT6; purified Pol kappa, fluorescent DNA synthesis assay, 10 min; Potency, µM (titrated, usually from 107 µM), usual class: inhibitors; actives 0.53% (n = 400,000)
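50 nM final substrate added after 15 min RT preincubation of 10 nM Pol kappa with compound; fluorescence read at 0 and 10 min.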
PI5P4Ka inh – qHTS for Inhibitors of phosphatidylinositol 5-phosphate 4-kinase (PI5P4K). AID 652105, 2013. PI5P4Kalpha enzyme, ADP-Glo luminescence, 60 min; active compounds read low. max response, %. actives 1.2% (n = 330,000). Phosphatidylinositol 5-phosphate 4-kinase type-2 alpha (Homo sapiens), P48426; active means max response of -50% or lower; inconclusive means between -30% and -50%; inactive means -30% or higher; further: value at the top dose of about 77 µM
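Enzyme plus substrate dispensed, test compounds pinned in, then ATP (5 microM final) added. After 60 min at RT, ADP-Glo reagent 1 for 45 min and reagent 2 for 30 min preceded luminescence imaging.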
Pol eta inh – qHTS for Inhibitors of Polymerase Eta. DNA polymerase eta (Homo sapiens), Q9Y253. actives 1.2% (n = 390,000). AID 588591, 2011. Potency, µM (series often up to 114 µM), most hits filed as inhibitors. recombinant Pol eta, fluorescent DNA replication assay
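Pol eta at 10 nM preincubated with compounds 15 min at room temperature; reaction started with fluorescent substrate (50 nM final) and read kinetically at 0 and 10 min.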
WRN inhibitor – qHTS for Inhibitors of WRN Helicase. WRN helicase unwinding, fluorescent forked duplex, kinetic. actives 0.46% (n = 360,000). Potency, µM (top dose mostly 114 µM), usual class: inhibitors; further: nearly all actives have a fitted effect of over 55% in size
Target sequence (Q14191 whole entry, looked up): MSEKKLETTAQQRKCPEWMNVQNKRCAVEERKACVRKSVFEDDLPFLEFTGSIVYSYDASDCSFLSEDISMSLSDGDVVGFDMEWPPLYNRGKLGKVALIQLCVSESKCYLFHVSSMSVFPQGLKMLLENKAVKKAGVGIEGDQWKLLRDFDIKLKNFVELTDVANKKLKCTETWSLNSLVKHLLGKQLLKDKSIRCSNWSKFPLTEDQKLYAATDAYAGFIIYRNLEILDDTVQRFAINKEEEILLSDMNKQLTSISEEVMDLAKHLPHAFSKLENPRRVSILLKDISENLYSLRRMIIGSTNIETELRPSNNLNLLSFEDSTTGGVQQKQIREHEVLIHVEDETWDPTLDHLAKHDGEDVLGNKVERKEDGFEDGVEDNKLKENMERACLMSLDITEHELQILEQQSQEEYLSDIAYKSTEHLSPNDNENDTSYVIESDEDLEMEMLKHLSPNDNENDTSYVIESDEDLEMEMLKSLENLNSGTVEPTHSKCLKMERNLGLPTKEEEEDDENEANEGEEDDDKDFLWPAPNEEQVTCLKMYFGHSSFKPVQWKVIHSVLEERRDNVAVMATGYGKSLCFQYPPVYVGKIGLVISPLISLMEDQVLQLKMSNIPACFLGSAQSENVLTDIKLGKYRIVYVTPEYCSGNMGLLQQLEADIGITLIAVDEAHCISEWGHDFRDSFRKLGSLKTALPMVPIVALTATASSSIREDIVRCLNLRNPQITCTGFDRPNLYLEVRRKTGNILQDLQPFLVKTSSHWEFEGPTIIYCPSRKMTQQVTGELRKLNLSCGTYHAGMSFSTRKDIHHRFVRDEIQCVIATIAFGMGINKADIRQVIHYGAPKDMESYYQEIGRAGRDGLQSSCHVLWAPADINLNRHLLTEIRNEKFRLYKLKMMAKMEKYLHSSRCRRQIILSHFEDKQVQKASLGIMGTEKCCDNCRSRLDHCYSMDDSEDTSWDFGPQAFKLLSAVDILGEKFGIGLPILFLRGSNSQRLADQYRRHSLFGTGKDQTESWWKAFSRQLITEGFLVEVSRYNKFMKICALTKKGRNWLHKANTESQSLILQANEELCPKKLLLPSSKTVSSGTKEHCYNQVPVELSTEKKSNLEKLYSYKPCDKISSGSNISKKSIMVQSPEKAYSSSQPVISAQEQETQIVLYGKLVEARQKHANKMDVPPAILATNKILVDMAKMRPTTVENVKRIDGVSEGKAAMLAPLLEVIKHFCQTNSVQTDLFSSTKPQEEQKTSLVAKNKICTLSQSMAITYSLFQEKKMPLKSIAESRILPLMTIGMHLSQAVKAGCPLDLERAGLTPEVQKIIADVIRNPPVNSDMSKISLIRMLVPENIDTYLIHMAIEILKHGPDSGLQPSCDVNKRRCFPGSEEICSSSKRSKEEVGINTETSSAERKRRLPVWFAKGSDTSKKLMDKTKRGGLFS
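WRN at 20 nM final preincubated with compound 15 min at room temperature; reaction started with 100 nM fluorophore/quencher forked duplex oligonucleotide and 2 mM ATP final. Unwinding followed kinetically by red fluorescence (ex 525, em 598 nm).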
Pol iota inh – qHTS for Inhibitors of Polymerase Iota | DNA polymerase iota (Homo sapiens), Q9UNA4 | Pol iota fluorescent replication assay, 10 min | Potency, µM (highest dose often 115 µM), usual class: inhibitors | actives 1% (n = 390,000) | AID 588590, 2011
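Fluorescent replication assay read twice, at 0 min and 10 min after adding 50 nM (final) substrate. Enzyme (10 nM) and compounds were first incubated 15 min at room temperature; enzyme-free buffer wells were negative controls.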
POLB inh – qHTS Assay for Inhibitors of DNA Polymerase Beta. Pol beta primer extension/strand displacement, fluorescence kinetic. Potency, µM (doses to about 114 µM), usual class: inhibitors. actives 1.3% (n = 340,000). AID 485314, 2010
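Human Pol beta at 10 nM; strand-displacement substrate 50 nM final. Compound exposure 15 min at room temperature before start, reaction 10 min at room temperature.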
Numbers stand for hits; n = inactive; u = inconclusive; x = no result given; [ ] = remark or other dose. This is a sample that favours compounds with a hit; in the whole collection about 2.8% have one here. Unless noted, the call rests on the fitted dose curve; in most records, active means well fitted curve in the direction sought with a large enough effect; inconclusive means small, poorly fitted or top-dose-only effect, or another doubt; inactive means no such curve, though single readings can be large; an effect the other way counts as inactive or inconclusive.

SMILES | POLK inh | PI5P4Ka inh | Pol eta inh | WRN inhibitor | Pol iota inh | POLB inh
O=C(/C=C/c1ccc(O)c(O)c1)c1ccc(O)cc1O | 21µM | x | x | x | x | x
O=CNc1cc(-c2cccc(O)c2)cn2c(-c3ccc(F)cc3)cnc12 | x | -72 | x | n | x | x
COc1cc(OC)cc(C(=O)N[C@H](C(=O)OCC(=O)Nc2sccc2C#N)C(C)C)c1 | u | u | 50µM | n[11.6 µM] | u | u
Cc1cc(Cl)ccc1OC(C)C(=O)Nc1ccc(C(=O)Nc2ccccc2C(=O)O)cc1 (stereo unspecified) | n | u | n | n | u | 79µM
COc1ccc(OCc2ccc(-c3nc(C#N)c(NCc4ccc(F)cc4)o3)o2)cc1 | n | x | n | x | n | n
CCn1c(=O)cc(OCC(=O)Nc2cc(OC)c(OC)c(OC)c2)c2ccccc21 | n | x | n | x | n | n
Clc1ccccc1-c1nnc(COc2ccccc2)o1 | n | x | n | x | n | n
CC(C)CNC(=O)C1(C)CCCCCN1Cc1ccccc1-c1ccccc1 (stereo unspecified) | x | n | x | n | x | x
CCn1c(CSc2nccn2C)nc2cc(C(=O)O)ccc21 | n | n | u | 79µM | u | n
CC(C)CN1CCCC2(CCN(C(=O)c3cnccn3)CC2)C1 | n | x | x | x | x | x
Cc1nc2c(=O)[nH]c(=S)n(C)c2nc1C | n | u | n | 56µM | u | n
O=C(CCS(=O)(=O)c1cc2c3c(c1)CCN3C(=O)CC2)NCc1ccc(F)cc1 | n | x | n | x | n | n
O=C(NCc1ccco1)c1ccc(Cn2c(=S)[nH]c3ccccc3c2=O)cc1 | n | n | u | n | n | 20µM
Cc1cc(-c2ccccc2)nc2cc(C(=O)NCc3ccco3)nn12 | u | n | 45µM | n | u | u
O=C(NCc1ccc2c(c1)OCO2)c1ccc(C2SCC(=O)N2Cc2ccco2)cc1 (stereo unspecified) | n | x | 79µM | u | u | n
COc1ccc(CC(=O)Nc2ccc(S(=O)(=O)Nc3cc(C)on3)cc2)cc1OC | n | n | n | n | n | n
Cn1cc(-c2ccccc2C(=O)O)c(=O)c2cc(Cl)ccc21 | n | n | n | n | n | n
Cc1cc(C)cc(NC(=O)CSc2nnc(-c3cc(C)[nH]n3)n2N)c1 | n | n | n | n | n | n
Cc1ccc(S(=O)(=O)NC(=O)c2ccc(-c3ccc(-c4ccccc4)cc3)o2)c(C)c1 | x | x | x | x | x | 56µM
Cc1cc(C(=O)OCC(=O)Nc2sc3c(c2C#N)CCC(C)C3)c2ccccc2n1 (stereo unspecified) | u | n | 79µM | n | 56µM | 18µM
Cc1ccc(OCC(=O)Nc2ccc(CN3CCCCC3)cc2)c(C)c1 | n | n | n | n | n | n
Cc1[nH]n(-c2ncc(-c3ccccc3)s2)c(=O)c1C(c1ccc(Br)cc1)C(C#N)C#N (stereo unspecified) | u | -70 | 22µM | u | u | 45µM
COc1ccc(NC(=S)NC2CCCCC2)cn1 | n | n | n | n | n | n
Cc1ccccc1C(=O)Nc1ccc(S(=O)(=O)N2CCC(c3nc4ccccc4s3)CC2)cc1 | n | x | n | x | n | n
C=C(C)C(=O)Nc1cccc(C2=NOC3(C2)C[C@H](C(N)=O)N(C(=O)CC#N)C3)c1 (stereo partly specified) | u | n | 20µM | n | u | 35.5µM
SMILES | POLK inh | PI5P4Ka inh | Pol eta inh | WRN inhibitor | Pol iota inh | POLB inh
Cc1cc(C(=O)COc2cccc3cccnc23)c(C)n1C | n | n | u | n | n | 11µM
O=C(CCN1CCCCCC1)c1ccccc1 | n | n | n | n | n | n
O=C(COC(=O)c1ccccn1)Nc1cccc(Cl)c1Cl | n | n | n | n | n | n
COc1cc(C(=O)Nc2nc3ccc(S(=O)(=O)N4CCOCC4)cc3s2)cc(OC)c1OC | n | x | n | 50µM | n | n
CN(C)c1ccc(/C=C/c2ccc3ccccc3[n+]2[O-])cc1 | n | x | x | x | n | x
Cc1ccc(NC(=O)C(=Cc2ccc(C(=O)O)cc2)C(=O)Nc2ccc(C)cc2C)c(C)c1 | n | n | 79µM | u | 13µM | n
O=C(CCCN1C(=O)/C(=C/c2ccc3c(c2)OCO3)SC1=S)Nc1ccc(C(=O)O)cc1 | n | n | 89µM | n | n | n
C/C(CCC(=O)O)=N/Nc1ccc([N+](=O)[O-])cc1[N+](=O)[O-] | n | n | n | n | n | n
O=C(O)COc1ccccc1/C=N/NC(=O)CSc1nc2ccccc2n1Cc1ccccc1Cl | n | n | n | n | u | 79.4µM
CC(/C=N/Nc1ccc2nncn2n1)=C\c1ccccc1 | n | n | 79µM | n[11.6 µM] | n | u
O=C1C(=O)c2cccnc2-c2ncccc21 | x | n | x | 18µM | x | x
O=[N+]([O-])c1ccc(S(=O)(=O)c2ccccc2)nc1 | n | n | n | u | n | n
CCOC(=O)c1c(NC(=O)CSc2nnc(C)s2)sc2c1CCN(C)C2 | n | u | u | u | 11µM | n
CCOc1cc(/C=C2\C(=O)N(c3nc(-c4ccc(Br)cc4)cs3)N=C2c2ccccc2)ccc1O | 79µM | -83 | 10µM | n | u | 10µM
Cc1cc(C)cc(N(CC(=O)NC2CC3CCC2C3)S(C)(=O)=O)c1 (stereo unspecified) | n | n | n | n | 89µM | n
Nc1nc[nH]c(=O)c1N=Cc1ccccc1 | n | n | n | n | n | n
CCCCC[C@@H](/C=C/C1C(=O)C=C[C@H]1C/C=C\CCCC(=O)O)OC(C)=O (stereo partly specified) | n | n | 45µM | n[11.6 µM] | u | x
O=C1Nc2cc(C(=O)N3CCOCC3)ccc2S/C1=C/c1ccccc1F | x | n | n | n | x | x
Cc1ccn2c(=S)[nH]nc2c1 | x | -78 | n | n | x | x
O=C(NCc1ccco1)c1ccc(S(=O)(=O)N2CCCCCC2)cc1 | n | n | n | n | n | x
C[C@H](CO)N1C[C@H](C)[C@@H](CN(C)S(=O)(=O)c2ccc(-c3ccccc3)cc2)OCc2cn(nn2)CCCC1=O | x | n | n | n | x | x
